Experimental data reported in ChEMBL document CHEMBL3988442, “University of Dundee, Small-Polar-MMV Screening Library” (2021).
For part of these data: Potency and affinity values are given separately.

Experiments:
Design in all cases: scale not given: direction of the effect not stated beside the values
[1] = target: Protein translocase subunit SecA (Escherichia coli (strain K12)) (UniProt P10408); assay: Assay to Identify E. coli SecA ATPase Inhibitors; assay type: functional; conditions: 30 µM
Protein translocase subunit SecA (Escherichia coli (strain K12)), sequence (P10408 whole entry): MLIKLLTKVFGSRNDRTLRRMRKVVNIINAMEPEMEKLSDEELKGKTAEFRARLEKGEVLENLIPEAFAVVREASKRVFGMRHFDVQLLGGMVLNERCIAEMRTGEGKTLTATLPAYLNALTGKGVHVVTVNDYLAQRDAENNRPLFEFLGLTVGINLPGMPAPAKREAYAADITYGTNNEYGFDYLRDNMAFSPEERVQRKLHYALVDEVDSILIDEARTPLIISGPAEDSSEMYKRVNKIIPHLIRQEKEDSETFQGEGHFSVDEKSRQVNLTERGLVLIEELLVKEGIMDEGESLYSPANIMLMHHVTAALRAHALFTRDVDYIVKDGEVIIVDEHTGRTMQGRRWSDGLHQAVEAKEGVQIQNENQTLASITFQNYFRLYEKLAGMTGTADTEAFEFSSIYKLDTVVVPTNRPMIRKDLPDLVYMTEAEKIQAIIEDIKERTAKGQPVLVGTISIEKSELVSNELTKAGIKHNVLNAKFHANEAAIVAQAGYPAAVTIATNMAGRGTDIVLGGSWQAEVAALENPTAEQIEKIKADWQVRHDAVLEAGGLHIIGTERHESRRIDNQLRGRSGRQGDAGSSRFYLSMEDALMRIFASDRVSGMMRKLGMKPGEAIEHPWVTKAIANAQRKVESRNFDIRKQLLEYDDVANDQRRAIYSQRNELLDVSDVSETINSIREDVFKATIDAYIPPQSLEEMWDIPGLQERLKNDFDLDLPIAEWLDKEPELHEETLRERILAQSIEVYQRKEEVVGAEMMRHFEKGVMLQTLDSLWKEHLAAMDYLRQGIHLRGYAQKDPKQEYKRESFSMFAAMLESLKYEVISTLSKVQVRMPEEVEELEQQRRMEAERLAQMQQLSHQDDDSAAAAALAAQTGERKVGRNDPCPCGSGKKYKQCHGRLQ

[2] = target: T1, Ubiquitin-activating enzyme e1, putative (Leishmania donovani (strain BPK282A1)) (UniProt E9BSI1); assay: Leishmania donovani Ubiquitin Activating Enzyme (LdE1); assay type: functional; conditions: 30 µM
T1 sequence (whole entry): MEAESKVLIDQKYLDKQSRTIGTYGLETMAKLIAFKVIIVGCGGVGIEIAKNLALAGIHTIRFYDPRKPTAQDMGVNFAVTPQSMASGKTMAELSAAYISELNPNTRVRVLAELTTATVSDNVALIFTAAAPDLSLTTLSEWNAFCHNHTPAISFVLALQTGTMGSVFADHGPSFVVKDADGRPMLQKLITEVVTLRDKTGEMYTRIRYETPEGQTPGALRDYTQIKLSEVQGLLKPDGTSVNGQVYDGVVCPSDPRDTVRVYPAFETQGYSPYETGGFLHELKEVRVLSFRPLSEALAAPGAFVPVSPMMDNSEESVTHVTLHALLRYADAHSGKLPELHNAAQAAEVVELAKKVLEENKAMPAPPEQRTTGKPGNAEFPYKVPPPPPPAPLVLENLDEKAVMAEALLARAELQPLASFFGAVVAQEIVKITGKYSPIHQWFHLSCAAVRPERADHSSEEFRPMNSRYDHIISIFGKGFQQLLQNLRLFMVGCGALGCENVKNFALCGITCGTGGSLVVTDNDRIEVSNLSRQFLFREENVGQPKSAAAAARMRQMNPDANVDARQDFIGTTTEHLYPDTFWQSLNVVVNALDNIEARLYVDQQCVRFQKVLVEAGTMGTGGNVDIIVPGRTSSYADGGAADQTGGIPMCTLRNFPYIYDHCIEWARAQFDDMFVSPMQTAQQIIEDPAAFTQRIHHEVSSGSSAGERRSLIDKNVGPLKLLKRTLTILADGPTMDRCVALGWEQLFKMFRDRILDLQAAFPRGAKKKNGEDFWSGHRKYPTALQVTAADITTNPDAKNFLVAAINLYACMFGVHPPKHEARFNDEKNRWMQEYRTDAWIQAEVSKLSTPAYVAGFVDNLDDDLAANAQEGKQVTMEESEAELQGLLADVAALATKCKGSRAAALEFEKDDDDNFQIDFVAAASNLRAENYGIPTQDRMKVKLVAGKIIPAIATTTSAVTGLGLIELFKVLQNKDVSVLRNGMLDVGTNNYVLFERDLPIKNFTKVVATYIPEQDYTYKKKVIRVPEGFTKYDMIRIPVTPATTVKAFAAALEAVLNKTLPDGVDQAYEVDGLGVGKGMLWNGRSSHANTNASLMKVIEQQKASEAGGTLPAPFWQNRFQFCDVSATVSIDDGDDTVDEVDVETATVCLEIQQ

[3] = target: AMP-activated protein kinase, AMPK (Homo sapiens) (UniProt P54646+O43741+P54619+Q9UGJ0+Q9Y478+Q13131+Q9UGI9); assay: AMP-dependent Kinase enzyme assay. An in vitro enzyme assay that detects ADP turnover that is directly proportional to AMPK activity. This uses naive AMPK that is activated during the assay with MK-8722; assay type: functional; conditions: 30 µM
[4] = target: Sialic acid-binding Ig-like lectin 9 (Homo sapiens) (UniProt Q9Y336); assay: Hs-Siglec9 ALPHAscreen SOP 20170721; conditions: 10 µM
Sialic acid-binding Ig-like lectin 9 (Homo sapiens), sequence (Q9Y336 whole entry): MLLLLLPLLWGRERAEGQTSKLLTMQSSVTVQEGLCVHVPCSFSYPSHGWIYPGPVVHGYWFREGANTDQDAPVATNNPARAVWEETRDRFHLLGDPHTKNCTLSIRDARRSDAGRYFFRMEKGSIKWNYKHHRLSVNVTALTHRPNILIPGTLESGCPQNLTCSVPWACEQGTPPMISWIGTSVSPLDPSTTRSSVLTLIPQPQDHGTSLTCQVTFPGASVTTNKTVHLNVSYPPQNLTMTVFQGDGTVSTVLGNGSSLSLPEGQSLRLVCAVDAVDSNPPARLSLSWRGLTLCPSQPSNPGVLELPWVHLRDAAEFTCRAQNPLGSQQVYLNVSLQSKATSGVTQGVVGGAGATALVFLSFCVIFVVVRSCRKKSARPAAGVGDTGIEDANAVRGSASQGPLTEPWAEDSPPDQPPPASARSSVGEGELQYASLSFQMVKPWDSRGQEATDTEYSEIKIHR

Trypanosoma cruzi = assay: Trypanosoma cruzi phosphomannomutase and mannose-1-phosphate guanylyltransferase assay; assay type: functional; conditions: 10 µM
[5] = target: T2, Arginase-2, mitochondrial (Homo sapiens) (UniProt P78540); assay: in vitro enzyme assay to detect the production of urea directly proportional to the activity of Arginase II; assay type: functional; conditions: 33.3 µM; also: in the data most compounds retested in dose-response had high values
T2 sequence (whole entry): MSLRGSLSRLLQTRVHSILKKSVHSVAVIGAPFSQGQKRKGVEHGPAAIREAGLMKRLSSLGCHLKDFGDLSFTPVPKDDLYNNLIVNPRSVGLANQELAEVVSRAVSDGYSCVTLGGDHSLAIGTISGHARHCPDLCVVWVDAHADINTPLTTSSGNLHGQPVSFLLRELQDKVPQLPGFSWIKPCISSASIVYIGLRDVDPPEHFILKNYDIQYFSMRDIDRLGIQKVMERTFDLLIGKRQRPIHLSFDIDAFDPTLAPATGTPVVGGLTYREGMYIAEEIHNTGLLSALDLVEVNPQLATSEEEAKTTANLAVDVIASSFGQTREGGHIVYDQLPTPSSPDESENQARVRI

[6] = target: T3, Proteasome subunit beta (Trypanosoma cruzi) (UniProt O96673); assay: Trypanosoma cruzi proteasome chymotrypsin-like activity (TcProtChymo) assay.; also: in the data most compounds retested in dose-response had high values; assay type: functional; conditions: 9.37 µM
T3 sequence (whole entry): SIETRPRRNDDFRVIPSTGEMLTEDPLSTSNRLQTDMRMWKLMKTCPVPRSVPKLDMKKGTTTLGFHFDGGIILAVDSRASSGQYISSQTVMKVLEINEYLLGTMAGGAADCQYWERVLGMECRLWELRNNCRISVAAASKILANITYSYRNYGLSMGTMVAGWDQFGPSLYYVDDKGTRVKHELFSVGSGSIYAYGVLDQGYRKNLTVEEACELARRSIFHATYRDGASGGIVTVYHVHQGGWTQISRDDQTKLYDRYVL

Homo sapiens = organism: Homo sapiens; assay: To identify inhibition of the IFN signalling (Jak-Stat) pathway via expression of an eGFP reporter gene under the control of an IFN-stimulated response element (ISRE) containing MxA promoter.; assay type: functional; conditions: 30 µM
[7] = target: T4, Tyrosyl-tRNA synthetase, putative (Trypanosoma cruzi (strain CL Brener)) (UniProt Q4DSP6); assay: Trypanosoma cruzi tyrosyl tRNA synthetase (TcYRS) _High Tyrosine SOP; assay type: functional; conditions: 30 µM; also: in the data most compounds retested in dose-response had high values
T4 sequence (whole entry): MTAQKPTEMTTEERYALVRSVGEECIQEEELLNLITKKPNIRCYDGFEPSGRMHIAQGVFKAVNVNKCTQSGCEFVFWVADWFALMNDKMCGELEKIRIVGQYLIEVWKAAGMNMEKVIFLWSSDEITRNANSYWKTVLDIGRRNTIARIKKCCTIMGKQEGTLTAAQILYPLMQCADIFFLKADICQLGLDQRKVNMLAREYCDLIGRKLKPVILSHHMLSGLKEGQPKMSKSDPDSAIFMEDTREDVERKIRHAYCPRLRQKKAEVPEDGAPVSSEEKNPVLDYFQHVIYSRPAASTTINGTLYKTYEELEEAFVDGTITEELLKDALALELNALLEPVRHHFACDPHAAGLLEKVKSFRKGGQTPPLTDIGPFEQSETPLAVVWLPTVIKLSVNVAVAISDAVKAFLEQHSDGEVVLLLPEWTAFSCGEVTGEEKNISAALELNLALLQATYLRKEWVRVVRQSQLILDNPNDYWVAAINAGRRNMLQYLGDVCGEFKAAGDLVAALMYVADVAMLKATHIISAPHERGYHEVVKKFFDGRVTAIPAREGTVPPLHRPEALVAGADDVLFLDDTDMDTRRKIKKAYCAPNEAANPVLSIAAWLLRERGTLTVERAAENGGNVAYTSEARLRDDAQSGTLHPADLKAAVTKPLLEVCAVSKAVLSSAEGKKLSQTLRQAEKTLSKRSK

[8] = target: T4, Tyrosyl-tRNA synthetase, putative (Trypanosoma cruzi (strain CL Brener)); assay: Trypanosoma cruzi tyrosyl tRNA synthetase (TcYRS) SOP; assay type: functional; conditions: 30 µM
[9] = target: Chromo domain-containing protein 1 (Saccharomyces cerevisiae (strain ATCC 204508 / S288c) (Baker's yeast)) (UniProt P32657); assay: ScCHD-1 Enzyme Inhibition Assay; assay type: functional; conditions: 30 µM; also: in the data most compounds retested in dose-response had high values
Chromo domain-containing protein 1 (Saccharomyces cerevisiae (strain ATCC 204508 / S288c) (Baker's yeast)), sequence (P32657 whole entry, the tested form may be a part): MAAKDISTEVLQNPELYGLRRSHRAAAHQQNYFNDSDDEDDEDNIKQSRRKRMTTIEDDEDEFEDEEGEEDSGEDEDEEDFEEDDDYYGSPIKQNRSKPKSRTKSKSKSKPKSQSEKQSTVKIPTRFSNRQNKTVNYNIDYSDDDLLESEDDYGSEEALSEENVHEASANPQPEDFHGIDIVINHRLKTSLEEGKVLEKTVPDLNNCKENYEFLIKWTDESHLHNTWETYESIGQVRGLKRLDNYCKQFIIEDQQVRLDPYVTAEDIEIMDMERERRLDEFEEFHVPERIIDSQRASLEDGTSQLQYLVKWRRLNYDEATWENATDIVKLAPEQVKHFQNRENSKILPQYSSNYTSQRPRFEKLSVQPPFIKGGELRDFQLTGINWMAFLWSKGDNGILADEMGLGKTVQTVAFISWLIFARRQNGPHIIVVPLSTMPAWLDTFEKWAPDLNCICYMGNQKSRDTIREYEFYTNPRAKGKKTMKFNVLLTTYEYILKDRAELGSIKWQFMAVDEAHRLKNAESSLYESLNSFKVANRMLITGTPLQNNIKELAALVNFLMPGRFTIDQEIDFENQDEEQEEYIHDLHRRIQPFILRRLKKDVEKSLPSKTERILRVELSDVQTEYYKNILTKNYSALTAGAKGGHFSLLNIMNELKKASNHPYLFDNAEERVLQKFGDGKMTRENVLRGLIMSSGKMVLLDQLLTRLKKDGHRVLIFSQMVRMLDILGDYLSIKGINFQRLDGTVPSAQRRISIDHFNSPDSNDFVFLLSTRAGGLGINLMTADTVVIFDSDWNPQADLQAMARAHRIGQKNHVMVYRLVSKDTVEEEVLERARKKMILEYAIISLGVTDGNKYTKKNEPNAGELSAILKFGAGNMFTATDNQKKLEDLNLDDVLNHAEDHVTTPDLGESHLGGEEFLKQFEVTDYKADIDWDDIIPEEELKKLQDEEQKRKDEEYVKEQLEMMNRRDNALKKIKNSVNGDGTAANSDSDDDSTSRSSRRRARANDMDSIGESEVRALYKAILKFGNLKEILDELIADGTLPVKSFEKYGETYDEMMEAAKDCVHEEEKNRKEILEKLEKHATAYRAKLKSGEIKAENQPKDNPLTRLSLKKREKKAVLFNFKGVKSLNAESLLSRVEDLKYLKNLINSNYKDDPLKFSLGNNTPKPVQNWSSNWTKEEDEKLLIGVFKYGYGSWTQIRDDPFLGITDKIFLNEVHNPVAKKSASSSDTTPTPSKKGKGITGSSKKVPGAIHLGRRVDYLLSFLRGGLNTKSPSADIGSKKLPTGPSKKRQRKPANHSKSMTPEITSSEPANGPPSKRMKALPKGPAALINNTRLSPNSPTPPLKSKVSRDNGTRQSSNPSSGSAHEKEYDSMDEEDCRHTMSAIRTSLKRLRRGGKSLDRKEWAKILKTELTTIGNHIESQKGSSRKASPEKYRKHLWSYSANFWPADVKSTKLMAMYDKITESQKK

SMILES | Percent Effect [1] [%] | Percent Effect [2] [%] | Percent Effect [3] [%] | Percent Effect [4] [%] | Percent Effect (Trypanosoma cruzi) [%] | Percent Effect [5] [%] | Percent Effect [6] [%] | Percent Effect (Homo sapiens) [%] | Percent Effect [7] [%] | Percent Effect [8] [%] | Percent Effect [9] [%]
Cc1ccc(CN2CC3(CCN(C(=O)c4cscn4)C3)C2)s1 | 1.32 | 0 | 1.31 | 11.8 | -2.98 | 3.19 | 9.85 | -1.49 | 7.29 | -1.24 | -1.23
C[C@@H]1CN(C(=O)c2ccc(C#N)nc2)CC[C@@]1(O)C1CCOCC1 | -2.31 | 5.41 | -1.11 | 17.6 | 6.18 | 10.5 | 3.45 | 14.3 | 5.82 | 9.76 | -1.75
Cn1cccc1CCC(=O)N1CCC2(CC1)c1ccccc1CC2O (stereo unspecified) | 0.249 | 13 | -1.66 | 10.8 | 4.23 | -38.6 | 20.6 | 21.3 | 11.8 | 16.1 | 5.42
Cn1cc(CN2CC[C@H]3O[C@H](C(=O)NCc4ccco4)CC[C@H]32)cn1 | -0.286 | 5.33 | -3.22 | -1.09 | -7.14 | -53.2 | 6.67 | -2.52 | 1.04 | 12.5 | -5.84
CCN1CCC2(CC1)CC(NC(=O)NC)c1cc(C)ccc12 (stereo unspecified) | -3.84 | 13.3 | 6.34 | 6.37 | 5.21 | -56.5 | 10.9 | -24.6 | 4.17 | 7.5 | -5.82
Cc1cc(C2CCCN(C(=O)c3cnn(C)c3)C2)ccn1 (stereo unspecified) | -5.39 | 9.46 | 10.9 | 0.0727 | 5.93 | -0.696 | 12.3 | -13.7 | 8.6 | 11.7 | -9.36
CSc1ccccc1CN1CCn2nc(CNC(C)=O)cc2C1 | 0.00499 | 11 | 1.85 | 8.13 | 2.35 | 18.2 | 18.6 | 15.7 | 6.45 | 20 | -3.35
Cc1cc(CC(=O)N(CC2CN(C)CCO2)c2nccs2)no1 (stereo unspecified) | 1.69 | 0 | -0.764 | 6.8 | 6.41 | 2.03 | 1.08 | -15.8 | 0 | 6.1 | -3.54
Fc1ccc(-c2nnc(CN3CCCC3Cn3cncn3)o2)cc1 (stereo unspecified) | -1.9 | 5.2 | -0.239 | 9.41 | 6.93 | 0.712 | 7.26 | -14.3 | 4.85 | 19.5 | -10.5
CCC1CN(C(=O)Nc2cnc3c(cnn3C(C)C)c2)CCO1 (stereo unspecified) | 0.162 | 13.5 | -1.29 | 10.7 | -5.48 | 0.554 | 17.6 | 22.8 | 6.93 | 18.3 | -2.08
Cn1nc(C(=O)NCc2ccccn2)c2c1CCS(=O)(=O)C2 | -2.26 | 6.67 | 15 | 1.25 | -6.48 | -11.1 | 16.3 | 11.6 | 6.35 | 12.8 | -9.63
CC(C)N(C)S(=O)(=O)N(C)Cc1ccc2c(c1)OCO2 | -6.28 | 15.6 | -11.7 | 5.6 | 10.5 | 2.49 | 12.7 | 13.3 | 5.83 | 21.9 | -8.74
O=S1(=O)CCCN1Cc1coc(-c2cccs2)n1 | -1.93 | 15.3 | -14.2 | 1.81 | 2.82 | 13.2 | 23.3 | -8.56 | 5.26 | 12.8 | -3.41
COc1ccccc1CC(=O)NS(=O)(=O)c1ccc(C(N)=O)cc1 | -0.063 | 0 | 0.334 | 0.784 | -0.374 | 9.25 | 1.35 | -4.28 | 3.88 | -2.44 | -0.229
CSCC(C)(O)CNC(=O)c1ccc(Br)cc1F (stereo unspecified) | -7.07 | 2.7 | -0.438 | 0.101 | 2.25 | 3.23 | 2.15 | -2.21 | 3.23 | 6.17 | -3.6
Cc1nccc(C(=O)N2CCCN(Cc3cnn(C(C)C)c3)CC2)n1 | -7.35 | -8.11 | 0.58 | 14.6 | -2.93 | -0.833 | 7.35 | 1.24 | 5.94 | 11 | 6.2
Cc1nc(N2CCCC2)nc2c1CN(C(C)C)CC2 | -5.79 | 21.3 | -1.49 | 4.47 | 3.28 | -51.8 | 1.71 | -7.95 | 6.25 | 17.5 | -11.2
N#CCSCCCN1CCCN(C(=O)c2ccccc2)CC1 | -1.53 | -5.48 | 0.11 | 1.74 | -4.17 | 3.19 | 1.63 | 14.4 | 1.04 | 3.7 | 6.49
Cc1nc(CN2CCCN(C(=O)C(C)OCC3CC3)CC2)cs1 (stereo unspecified) | -1.24 | 3.8 | 0.098 | 0.839 | 3.38 | 0.215 | 10.6 | 4.67 | 3.12 | 2.53 | -18.2
O=C1CN(Cc2nnc(-c3ccc(Br)o3)o2)CCN1 | -0.248 | 4.17 | -1.21 | -1.55 | 0.486 | 1.32 | 21.2 | -4.7 | 7.37 | 0 | -3.99
CCC(CC)C(CNC(=O)Nc1ccc(C)cc1)N1CCOCC1 (stereo unspecified) | -3.76 | 22.8 | -8.69 | -4.59 | 4.63 | -0.76 | 3.52 | 5.24 | -25.1 | 21.5 | -8.39
